# According to the supplement of paper PMC12645437, “Orthogonal IMiD-Degron Pairs Induce Selective Protein Degradation in Cells” (ACS Chemical Biology, 2025):
# Over roughly 8,300 sequences, “log2 fold change of degron read counts, EGFP-low vs EGFP+ sorted cells (limma voom), compound-induced degradation” has its median near -1.1; the highest 2% begin near 3.2. This is one part of a sample in which the highest values are shown more often than they occur.
# Target: T1, CRBN, Q96SW2
# T1 chain: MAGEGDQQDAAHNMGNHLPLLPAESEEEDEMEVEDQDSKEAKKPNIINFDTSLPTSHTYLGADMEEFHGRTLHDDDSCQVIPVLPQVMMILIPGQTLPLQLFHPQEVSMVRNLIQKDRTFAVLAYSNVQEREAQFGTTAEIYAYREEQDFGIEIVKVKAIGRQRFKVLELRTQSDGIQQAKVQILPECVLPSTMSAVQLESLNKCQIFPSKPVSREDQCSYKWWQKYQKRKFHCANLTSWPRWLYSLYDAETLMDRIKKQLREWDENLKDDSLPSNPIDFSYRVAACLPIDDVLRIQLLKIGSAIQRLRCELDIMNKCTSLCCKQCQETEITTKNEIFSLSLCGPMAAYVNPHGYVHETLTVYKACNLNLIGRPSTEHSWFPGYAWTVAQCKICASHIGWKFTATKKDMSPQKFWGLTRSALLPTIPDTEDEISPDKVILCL
# Experiment: log2 fold change of degron read counts, EGFP-low vs EGFP+ sorted cells (limma voom), compound-induced degradation; higher = more compound-induced degradation of the degron-EGFP fusion; degrons are variants of IKZF1/3 zinc finger 2; compound dose not given here
# Conditions: Jurkat, 18 h
# [1] = compound: compound 19 (5-tert-butyl-thalidomide)
# [2] = compound: compound 22 (5-morpholino-thalidomide)
# [3] = compound: compound 33 (diphenyl IMiD analogue)
# 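Further: pooled lentiviral library of zinc finger degron-EGFP fusions in mCherry-positive Jurkat cells, FACS-sorted after compound exposure, with degron abundance counted by next-generation sequencing.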
sequence,measurement,setting,value
"FWCNQCGAEFTQKGNLLRHIKL [46F_47W_49N_50Q_52G_53A_54E_55F_67L_, Q9UKT9]",log2 fold change of degron read counts,[1],-1.48
same,log2 fold change of degron read counts,[2],-2.56
same,log2 fold change of degron read counts,[3],-2.24
same,log2 fold change of degron read counts,compound: thalidomide,-2.85
"FGCEICGRGFTQKGNLLRHIKL [46F_47G_49E_50I_52G_53R_54G_55F_67L_, Q9UKT9]",log2 fold change of degron read counts,[1],-1.02
same,log2 fold change of degron read counts,[2],-2.46
same,log2 fold change of degron read counts,[3],-2.04
same,log2 fold change of degron read counts,compound: thalidomide,-2.19
"LGCEICGFCCTQKGNLLRHIKL [46L_47G_49E_50I_52G_53F_54C_55C_67L_, Q9UKT9]",log2 fold change of degron read counts,[1],-0.15
same,log2 fold change of degron read counts,[2],-0.36
same,log2 fold change of degron read counts,[3],-0.974
same,log2 fold change of degron read counts,compound: thalidomide,-0.994
"FKCEVCGAHFTQKGNLLRHIKL [46F_47K_49E_50V_52G_53A_54H_55F_67L_, Q9UKT9]",log2 fold change of degron read counts,[1],-2.01
same,log2 fold change of degron read counts,[2],-3.17
same,log2 fold change of degron read counts,[3],-2.55
same,log2 fold change of degron read counts,compound: thalidomide,-1.68
"LNCPICGFNCTQKGNLLRHIKL [46L_47N_49P_50I_52G_53F_54N_55C_67L_, Q9UKT9]",log2 fold change of degron read counts,[1],0.0324
same,log2 fold change of degron read counts,[2],-0.534
same,log2 fold change of degron read counts,[3],-0.051
same,log2 fold change of degron read counts,compound: thalidomide,0.589
"FTCEVCGAMFTQKGNLLRHIKL [46F_47T_49E_50V_52G_53A_54M_55F_67L_, Q9UKT9]",log2 fold change of degron read counts,[1],-0.151
same,log2 fold change of degron read counts,[2],0.976
same,log2 fold change of degron read counts,[3],1.67
same,log2 fold change of degron read counts,compound: thalidomide,1.62
"FCCEVCGAMFTQKGNLLRHIKL [46F_47C_49E_50V_52G_53A_54M_55F_67L_, Q9UKT9]",log2 fold change of degron read counts,[1],1.54
same,log2 fold change of degron read counts,[2],1.34
same,log2 fold change of degron read counts,[3],1.7
same,log2 fold change of degron read counts,compound: thalidomide,0.852
"FWCEVCGAMFTQKGNLLRHIKL [46F_47W_49E_50V_52G_53A_54M_55F_67L_, Q9UKT9]",log2 fold change of degron read counts,[1],3.14
same,log2 fold change of degron read counts,[2],3.46
same,log2 fold change of degron read counts,[3],2.23
same,log2 fold change of degron read counts,compound: thalidomide,0.316
"FQCNICGANFTQKGNLLRHIKL [46F_47Q_49N_50I_52G_53A_54N_55F_67L_, Q9UKT9]",log2 fold change of degron read counts,[1],-0.813
same,log2 fold change of degron read counts,[2],0.399
same,log2 fold change of degron read counts,[3],1.05
same,log2 fold change of degron read counts,compound: thalidomide,3.08
"FYCNQCGRCFTQKGNLLRHIKL [46F_47Y_49N_50Q_52G_53R_54C_55F_67L_, Q9UKT9]",log2 fold change of degron read counts,[1],-1.93
same,log2 fold change of degron read counts,[2],-2.09
same,log2 fold change of degron read counts,[3],-1.97
same,log2 fold change of degron read counts,compound: thalidomide,-2.28
"LTCNQCGFKCTQKGNLLRHIKL [46L_47T_49N_50Q_52G_53F_54K_55C_67L_, Q9UKT9]",log2 fold change of degron read counts,[1],-2.23
same,log2 fold change of degron read counts,[2],-1.85
same,log2 fold change of degron read counts,[3],-2.34
same,log2 fold change of degron read counts,compound: thalidomide,-1.79
"FVCPICGAIFTQKGNLLRHIKL [46F_47V_49P_50I_52G_53A_54I_55F_67L_, Q9UKT9]",log2 fold change of degron read counts,[1],-0.598
same,log2 fold change of degron read counts,[2],0.358
same,log2 fold change of degron read counts,[3],1.51
same,log2 fold change of degron read counts,compound: thalidomide,1.69
"FQCPICGAIFTQKGNLLRHIKL [46F_47Q_49P_50I_52G_53A_54I_55F_67L_, Q9UKT9]",log2 fold change of degron read counts,[1],-0.241
same,log2 fold change of degron read counts,[2],3.26
same,log2 fold change of degron read counts,[3],2.84
same,log2 fold change of degron read counts,compound: thalidomide,3.79
"FYCPICGAIFTQKGNLLRHIKL [46F_47Y_49P_50I_52G_53A_54I_55F_67L_, Q9UKT9]",log2 fold change of degron read counts,[1],2.75
same,log2 fold change of degron read counts,[2],2.82
same,log2 fold change of degron read counts,[3],1.86
same,log2 fold change of degron read counts,compound: thalidomide,0.386
"FSCPICGAIFTQKGNLLRHIKL [46F_47S_49P_50I_52G_53A_54I_55F_67L_, Q9UKT9]",log2 fold change of degron read counts,[1],1.58
same,log2 fold change of degron read counts,[2],1.34
same,log2 fold change of degron read counts,[3],2.26
same,log2 fold change of degron read counts,compound: thalidomide,0.935
"FTCPICGRIFTQKGNLLRHIKL [46F_47T_49P_50I_52G_53R_54I_55F_67L_, Q9UKT9]",log2 fold change of degron read counts,[1],-1.75
same,log2 fold change of degron read counts,[2],-0.494
same,log2 fold change of degron read counts,[3],0.959
same,log2 fold change of degron read counts,compound: thalidomide,1.17
"FGCPICGRIFTQKGNLLRHIKL [46F_47G_49P_50I_52G_53R_54I_55F_67L_, Q9UKT9]",log2 fold change of degron read counts,[1],3.47
same,log2 fold change of degron read counts,[2],1.77
same,log2 fold change of degron read counts,[3],0.585
same,log2 fold change of degron read counts,compound: thalidomide,-0.161
"FSCPICGRIFTQKGNLLRHIKL [46F_47S_49P_50I_52G_53R_54I_55F_67L_, Q9UKT9]",log2 fold change of degron read counts,[1],-0.412
same,log2 fold change of degron read counts,[2],-0.447
same,log2 fold change of degron read counts,[3],1.06
same,log2 fold change of degron read counts,compound: thalidomide,0.174
"FKCPICGAIFTQKGNLLRHIKL [46F_47K_49P_50I_52G_53A_54I_55F_67L_, Q9UKT9]",log2 fold change of degron read counts,[1],-2.31
same,log2 fold change of degron read counts,[2],-3.23
same,log2 fold change of degron read counts,[3],-3.09
same,log2 fold change of degron read counts,compound: thalidomide,-1.63
"FGCPICGAIFTQKGNLLRHIKL [46F_47G_49P_50I_52G_53A_54I_55F_67L_, Q9UKT9]",log2 fold change of degron read counts,[1],3.81
same,log2 fold change of degron read counts,[2],2.51
same,log2 fold change of degron read counts,[3],2.55
same,log2 fold change of degron read counts,compound: thalidomide,0.986
